{
  "source": "PubChem BioAssay AID651690",
  "about": "(Sanford-Burnham Center for Chemical Genomics, 2012)",
  "note": "The list shows a part of the results. Active and inactive are the calls of the source. Rule as the data show it: active = inhibition mostly above about 32% (no sharp cut-off); inactive = mostly below about 29%.",
  "data": [
    {"biological_target": "Sentrin-specific protease 1 (Homo sapiens) (UniProt Q9P0U3)", "sequence (Q9P0U3 419-644 limits assumed)": "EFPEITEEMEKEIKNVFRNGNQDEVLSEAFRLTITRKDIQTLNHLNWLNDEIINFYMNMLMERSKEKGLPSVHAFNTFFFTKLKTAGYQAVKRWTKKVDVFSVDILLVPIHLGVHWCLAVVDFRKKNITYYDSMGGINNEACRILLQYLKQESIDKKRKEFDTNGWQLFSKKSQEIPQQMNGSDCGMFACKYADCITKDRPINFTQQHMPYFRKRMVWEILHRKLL", "test": "SENP1 SUMO protease blockers by rate readout – biochemical, kinetic FRET, single concentration, confirmation (AID 651690);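 also: 0% = DMSO with enzyme and 100% = no enzyme substrate only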", "conditions": "recombinant SENP1, CyPet-SUMO1-YPet FRET kinetic cleavage; at 10 µM; active compounds read high", "values": [
      {"molecule": "Cc1cc(C(=O)N/N=C/c2ccc(N3CCOCC3)cc2)c(C)o1", "inhibition": "17.6% (inactive)"},
      {"molecule": "O=C(NC(=O)c1ccccc1)Nc1ccccc1O", "inhibition": "-0.175% (inactive)"},
      {"molecule": "N/C(=N\\OC(=O)N1c2ccccc2Sc2ccccc21)c1ccc(Br)cc1", "inhibition": "0.1% (inactive)"},
      {"molecule": "c1coc(-c2nc3nc4ccccc4n3nc2-c2ccco2)c1", "inhibition": "13.5% (inactive)"},
      {"molecule": "O=C(CCN1C(=O)/C(=C/c2cccs2)SC1=S)NNC(=O)c1cccc(O)c1", "inhibition": "44.5% (active)"},
      {"molecule": "CCCCCn1nnnc1-c1nc2cc3ccccc3cc2[nH]c1=O", "inhibition": "56.7% (active)"},
      {"molecule": "COc1cc(/C=C2\\CCCc3c2nc2ccccc2c3C(=O)O)cc(Cl)c1O", "inhibition": "63.6% (active)"},
      {"molecule": "COc1ccc(N2C(=O)C3C(C2=O)C(C(=O)c2ccccc2)N2CCCC32)cc1", "note": "(stereo unspecified)", "inhibition": "23.7% (inactive)"},
      {"molecule": "CCOC(=O)C1CCN(c2ncnc3c2c(-c2ccccc2)cn3-c2ccc(C)cc2)CC1", "inhibition": "10.2% (inactive)"},
      {"molecule": "O=[N+]([O-])c1ccc(N=NNc2ccc([N+](=O)[O-])cc2)cc1", "inhibition": "11.6% (inactive)"},
      {"molecule": "COc1ccc(OC)c(C2C3=C(N=c4s/c(=C\\c5cccc(O)c5)c(=O)n42)c2ccccc2CC3)c1", "note": "(stereo unspecified)", "inhibition": "19.3% (inactive)"},
      {"molecule": "Cc1ccc(C(=O)N/N=C\\c2cc(Br)c(Br)o2)cn1", "inhibition": "14.5% (inactive)"},
      {"molecule": "O=C1CC[C@@H]2CC3(C[C@@H]4CCN1[C@H]24)Nc1cc([N+](=O)[O-])ccc1NC3=NC1CCCCC1", "note": "(stereo partly specified)", "inhibition": "2.83% (inactive)"},
      {"molecule": "Cc1ccc2c(c1)nnc1nnc(SCC(=O)O)n12", "inhibition": "46.3% (active)"},
      {"molecule": "Cc1cccc(C)c1Nc1c(-c2ccccc2O)nc2ncccn12", "inhibition": "8.55% (inactive)"},
      {"molecule": "O=C1/C(=C/c2coc3ccc(O)cc3c2=O)SC(=S)N1c1ccccc1", "inhibition": "-0.025% (inactive)"},
      {"molecule": "Cn1c(-c2sc3cc(C(F)(F)F)cnc3c2-c2ccccc2)n[nH]c1=S", "inhibition": "11.8% (inactive)"},
      {"molecule": "Fc1cccc(Cc2c(-c3cccc(Cl)c3)nc3ccc(Br)cn23)c1", "inhibition": "3.67% (inactive)"},
      {"molecule": "CCN(CC)S(=O)(=O)c1cc([N+](=O)[O-])ccc1N=Nc1c(O)n(C)c2ccccc12", "inhibition": "-1.62% (inactive)"},
      {"molecule": "O=C1C=C(c2cccc(Cl)c2O)C[C@@H](c2ccc(F)cc2)C1", "inhibition": "74.6% (active)"},
      {"molecule": "CC(=O)c1cccc(-c2cnc3c(NC=O)cc(-c4ccc(N(C)C)cc4)cn23)c1", "inhibition": "48.5% (active)"}
    ]}
  ]
}
